# Where “and” joins values, the source holds several entries; their conditions need not be identical. Equal values may be shown once. Some structures have more than one record in an assay (separate samples or runs), and their calls can disagree. Calls of active or inactive are those of the source. The calls were made as follows: active = hit-call score of the fitted dose curve at least 0.9, where 1 is the maximum; inactive = score below 0.9.
# Tests used:
# [1] = read-out: Interleukin-1 alpha (IL1a), IL1A (gene 3552); test: BSK_LPS_IL1a: BioMAP Diversity Plus: LPS Assay for Interleukin-1 alpha (IL1a) Biomarker Activity (AID 2283080); conditions: primary human HUVEC with PBMC; actives raise or lower the signal
# How it was run: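 HUVEC/PBMC co-culture, LPS system; 24 h after dosing; IL-1a by ELISA; gain or loss of signal fitted bidirectionally vs DMSO baseline.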
# [2] = read-out: Monocyte Chemoattractant Protein-1 (MCP1), CCL2 (gene 6347); test: BSK_LPS_MCP1: BioMAP Diversity Plus: LPS Assay for Monocyte Chemoattractant Protein-1 (MCP1) Biomarker Activity (AID 2283081); conditions: primary human HUVEC with PBMC; actives raise or lower the signal;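 as to AC50: secreted MCP-1 protein quantified by ELISA in culture supernatant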
# How it was run: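 ELISA read-out of MCP-1 after 24 h chemical dosing of a human umbilical vein endothelial cell/peripheral blood mononuclear cell co-culture stimulated with LPS. Gain or loss of signal fitted relative to DMSO controls.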
# [3] = read-out: Tissue Factor, F3 (gene 2152); test: BSK_LPS_TissueFactor: BioMAP Diversity Plus: LPS Assay for Tissue Factor Biomarker Activity (AID 2283084); conditions: primary human HUVEC with PBMC; actives raise or lower the signal
# How it was run: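 HUVEC/PBMC co-culture, LPS-activated; CD142 ELISA read 24 h post-dose; bidirectional curve fit vs DMSO negative control.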
# [4] = read-out: Tumor necrosis factor (Homo sapiens) (UniProt P01375); test: BSK_LPS_TNFa: BioMAP Diversity Plus: LPS Assay for Tumour Necrosis Factor alpha (TNFa) Biomarker Activity (AID 2283085); conditions: primary human HUVEC with PBMC; actives raise or lower the signal;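 as to AC50: TNFa protein level quantified by ELISA in the co-culture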
# How it was run: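 ELISA-based TNFa endpoint in a human endothelial–PBMC co-culture sampled 24 h post-exposure. Curves were fitted in both directions using DMSO as baseline of activity.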
# [5] = read-out: Vascular cell adhesion molecule 1 (VCAM1), VCAM1 (gene 7412); test: BSK_LPS_VCAM1: BioMAP Diversity Plus: LPS Assay for Vascular cell adhesion molecule 1 (VCAM1) Biomarker Activity (AID 2283086); conditions: primary human HUVEC with PBMC; actives raise or lower the signal
# How it was run: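 Measured by ELISA: VCAM-1 in LPS-activated HUVEC/PBMC co-cultures 24 h after treatment. Values reflect bidirectional fitting with DMSO as baseline.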
# CD38, CD38 (gene 952) = test: BSK_SAg_CD38: BioMAP Diversity Plus: SAg Assay for CD38 Biomarker Activity (AID 2283087); conditions: primary human HUVEC with PBMC; actives raise or lower the signal
# How it was run: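 Measures CD38 on a human endothelial/PBMC co-culture driven by SEB and TSST-1, 24 h after compound exposure, using ELISA with fluorescence detection; DMSO defines baseline for bidirectional curve fitting.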
# CD69, CD69 (gene 969) = test: BSK_SAg_CD69: BioMAP Diversity Plus: SAg Assay for CD69 Biomarker Activity (AID 2283089); conditions: primary human HUVEC with PBMC; actives raise or lower the signal;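 as to AC50: cell surface CD69 protein quantified by ELISA with fluorescence detection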
# How it was run: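 HUVEC co-cultured with PBMC were dosed with chemical, and CD69 was measured by ELISA with fluorescence read-out 24 h later. Bidirectional curve fitting used DMSO as negative control and activity baseline.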
# [6] = read-out: Monocyte Chemoattractant Protein-1 (MCP1), CCL2 (gene 6347); test: BSK_SAg_MCP1: BioMAP Diversity Plus: SAg Assay for Monocyte Chemoattractant Protein-1 (MCP1) Biomarker Activity (AID 2283090); conditions: primary human HUVEC with PBMC; actives raise or lower the signal
# How it was run: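 Values derive from bidirectional fitting of ELISA-measured MCP1 against DMSO controls. Readings were taken 24 h after dosing human vascular endothelial cells co-cultured with peripheral blood mononuclear cells under superantigen stimulation.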
# [7] = read-out: E-selectin (Homo sapiens) (UniProt P16581); test: BSK_SAg_Eselectin: BioMAP Diversity Plus: SAg Assay for Eselectin Biomarker Activity (AID 2283091); conditions: primary human HUVEC with PBMC; actives raise or lower the signal
# How it was run: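 E-selectin ELISA readout at 24 h post-dosing in human umbilical vein endothelial cell/PBMC co-culture; gain or loss of signal fitted relative to DMSO baseline.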
# [8] = read-out: Monokine induced gamma interferon (MIG), CXCL9 (gene 4283); test: BSK_SAg_MIG: BioMAP Diversity Plus: SAg Assay for Monokine induced gamma interferon (MIG) Biomarker Activity (AID 2283092); conditions: primary human HUVEC with PBMC; actives raise or lower the signal
# How it was run: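 HUVEC plus human PBMC co-culture, chemicals dosed and MIG (CXCL9) quantified by ELISA at 24 h. Bidirectional curve fitting against DMSO as negative control and baseline, so both gain and loss of signal count as activity.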
# [9] = BSK_SAg_PBMCCytotoxicity: PBMC Cytotoxicity Assessment in the BioMAP Diversity Plus: SAg Assay (AID 2283093); conditions: primary human HUVEC with PBMC;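 also: PBMC viability measured as Alamar Blue reduction fluorescence at 546/580 nm; fitted both ways against DMSO so a hit may be loss or gain of signal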;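 as to AC50: PBMC superantigen activated with SEB plus TSST-1 one hour after compound addition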
# How it was run: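 Alamar Blue reduction (6 h, 546/580 nm) reports PBMC cytotoxicity after 90 h superantigen activation (SEB, TSST-1; 20 ng/mL final each) with 1 h compound pre-treatment. Gain or loss of signal fitted versus DMSO.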
# [10] = read-out: Interleukin-8 (IL8), CXCL8 (gene 3576); test: BSK_SAg_IL8: BioMAP Diversity Plus: SAg Assay for Interleukin-8 (IL8) Biomarker Activity (AID 2283094); conditions: primary human HUVEC with PBMC; actives raise or lower the signal
# How it was run: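 Primary human endothelial cells with PBMC, exposed 24 h; IL-8 determined by ELISA, analysed bidirectionally relative to DMSO.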
# [11] = BSK_SAg_Proliferation: Cell Proliferation Assessment in the BioMAP Diversity Plus: SAg Assay (AID 2283095); conditions: primary human HUVEC with PBMC;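 also: relative cell number as total protein by SRB absorbance in sub-confluent culture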
# How it was run: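 A human primary co-culture of umbilical vein endothelium and blood mononuclear cells receives compound; relative cell number is quantified at 96 h by SRB staining and 560 nm absorbance, with DMSO-referenced bidirectional curve fitting.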
# [12] = BSK_SAg_SRB: Viability Assessment in the BioMAP Diversity Plus: SAg Assay (AID 2283096); conditions: primary human HUVEC with PBMC;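 also: cells read one day after compound addition; hits may be either gain or loss of signal compared with DMSO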
# How it was run: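 This overt-cytotoxicity endpoint quantifies protein in human endothelial/PBMC co-cultures at 24 h using SRB absorbance (560 nm) after trichloroacetic acid fixation. Values reflect signal change from the DMSO negative control, fitted bidirectionally.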
# [13] = BSK_LPS_PGE2: BioMAP Diversity Plus: LPS Assay for Prostaglandin E2 (PGE2) Biomarker Activity (AID 2283082); conditions: primary human HUVEC with PBMC; actives raise or lower the signal;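 as to AC50: secreted prostaglandin E2 measured by ELISA in LPS-stimulated co-culture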
# How it was run: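 Primary human endothelial cells and blood mononuclear cells, co-cultured with LPS, receive test chemical; PGE2 ELISA follows at 24 h, with SRB-stained parallel cultures flagging cytotoxicity.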
# [14] = read-out: Macrophage colony-stimulating factor (MCSF), CSF1 (gene 1435); test: BSK_LPS_MCSF: BioMAP Diversity Plus: LPS Assay for Macrophage colony-stimulating factor (MCSF) Biomarker Activity (AID 2283083); conditions: primary human HUVEC with PBMC; actives raise or lower the signal
# How it was run: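 HUVEC + PBMC co-culture (human primary), 24 h post-dose; M-CSF by ELISA; gain/loss of signal fitted bidirectionally vs DMSO baseline.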
# CD40, CD40 (gene 958) = test: BSK_SAg_CD40: BioMAP Diversity Plus: SAg Assay for CD40 Biomarker Activity (AID 2283088); conditions: primary human HUVEC with PBMC; actives raise or lower the signal
# How it was run: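 HUVEC/PBMC co-culture, 24 h post-dose; CD40 by ELISA, fluorescence intensity; bidirectional fit vs DMSO negative control.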
# Chain of E-selectin (Homo sapiens) (P16581 whole entry, looked up): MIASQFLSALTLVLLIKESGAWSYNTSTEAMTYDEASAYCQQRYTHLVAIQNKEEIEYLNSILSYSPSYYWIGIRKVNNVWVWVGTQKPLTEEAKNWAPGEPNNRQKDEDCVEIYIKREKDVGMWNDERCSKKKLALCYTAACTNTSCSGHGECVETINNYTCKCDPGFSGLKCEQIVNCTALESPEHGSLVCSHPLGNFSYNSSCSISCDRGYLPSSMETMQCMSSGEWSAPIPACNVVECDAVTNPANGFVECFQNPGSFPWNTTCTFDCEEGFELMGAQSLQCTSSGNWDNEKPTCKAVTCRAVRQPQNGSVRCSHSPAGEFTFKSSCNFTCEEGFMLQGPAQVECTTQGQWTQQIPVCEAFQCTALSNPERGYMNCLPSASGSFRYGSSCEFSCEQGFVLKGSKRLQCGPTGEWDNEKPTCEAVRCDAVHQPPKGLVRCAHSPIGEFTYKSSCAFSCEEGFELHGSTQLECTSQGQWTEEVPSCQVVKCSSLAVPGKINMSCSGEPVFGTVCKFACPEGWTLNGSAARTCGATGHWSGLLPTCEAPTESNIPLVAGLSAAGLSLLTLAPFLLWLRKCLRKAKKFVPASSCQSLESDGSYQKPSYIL
# Chain of Tumor necrosis factor (Homo sapiens) (P01375 whole entry, looked up): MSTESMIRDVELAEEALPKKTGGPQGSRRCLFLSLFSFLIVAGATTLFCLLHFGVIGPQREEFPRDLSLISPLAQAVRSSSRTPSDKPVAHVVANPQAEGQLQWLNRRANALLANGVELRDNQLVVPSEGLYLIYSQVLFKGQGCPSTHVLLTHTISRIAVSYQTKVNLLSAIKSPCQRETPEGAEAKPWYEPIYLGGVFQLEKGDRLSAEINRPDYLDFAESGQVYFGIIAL
structure (smiles),measurement,setting,value
CCc1cccc(CC)c1N(COC)C(=O)CCl,AC50,[1],1.06 µM (active)
same,outcome,[2],inactive
same,outcome,[3],inactive
same,AC50,[4],1.31 µM (active)
same,AC50,[5],26.9 µM (active)
same,AC50,"CD38, CD38 (gene 952)",28.6 µM (active)
same,AC50,"CD69, CD69 (gene 969)",15.4 µM (active)
same,AC50,[6],29.4 µM (active)
same,AC50,[7],14.2 µM (active)
same,outcome,[8],inactive
same,outcome,[9],inactive
same,outcome,[10],inactive
same,AC50,[11],23.6 µM (active)
same,AC50,[12],20 µM (active)
CCc1cnc(C2=NC(C)(C(C)C)C(=O)N2)c(C(=O)O)c1 (configuration not stated),outcome,[1],inactive
same,outcome,[2],inactive
same,outcome,[13],inactive
same,outcome,[14],inactive
same,outcome,[3],inactive
same,outcome,[4],inactive
same,outcome,[5],inactive
same,outcome,"CD38, CD38 (gene 952)",inactive
same,outcome,"CD69, CD69 (gene 969)",inactive
same,outcome,[6],inactive
same,outcome,[7],inactive
same,outcome,[8],inactive
same,outcome,[9],inactive
same,outcome,[10],inactive
same,outcome,[11],inactive
same,outcome,[12],inactive
Cc1nn(-c2cc(NS(C)(=O)=O)c(Cl)cc2Cl)c(=O)n1C(F)F,outcome,[1],inactive
same,outcome,[2],inactive
same,outcome,[13],inactive
same,outcome,[14],inactive
same,outcome,[3],inactive
same,outcome,[4],inactive
same,outcome,[5],inactive
same,outcome,"CD38, CD38 (gene 952)",inactive
same,outcome,"CD69, CD69 (gene 969)",inactive
same,outcome,[6],inactive
same,outcome,[7],inactive
same,outcome,[8],inactive
same,outcome,[9],inactive
same,outcome,[10],inactive
same,outcome,[11],inactive
same,outcome,[12],inactive
CN(C)NC(=O)CCC(=O)O,outcome,[1],inactive
same,outcome,[2],inactive
same,outcome,[13],inactive
same,outcome,[3],inactive
same,outcome,[4],inactive
same,outcome,[5],inactive
same,outcome,"CD38, CD38 (gene 952)",inactive
same,outcome,"CD69, CD69 (gene 969)",inactive
same,outcome,[6],inactive
same,outcome,[7],inactive
same,outcome,[8],inactive
same,outcome,[9],inactive
same,outcome,[10],inactive
same,outcome,[11],inactive
same,outcome,[12],inactive
O=[N+]([O-])c1cc(C(F)(F)F)c(Cl)c([N+](=O)[O-])c1Nc1ncc(C(F)(F)F)cc1Cl,AC50,[2],1.52 µM (active) and 3.74 µM (active)
same,AC50,[13],7.89 µM (active) and 3.71 µM (active)
same,AC50,[3],1.44 µM (active) and 2.17 µM (active)
same,AC50,[4],1.81 µM (active)
same,outcome,[4],inactive
same,AC50,[5],1.5 µM (active) and 2.05 µM (active)
same,AC50,"CD38, CD38 (gene 952)",1.35 µM (active) and 2.58 µM (active)
same,AC50,"CD40, CD40 (gene 958)",1.51 µM (active) and 1.86 µM (active)
same,AC50,"CD69, CD69 (gene 969)",1.91 µM (active) and 3.73 µM (active)
same,AC50,[6],2.24 µM (active) and 3.79 µM (active)
same,AC50,[7],1.51 µM (active) and 2.65 µM (active)
same,AC50,[8],3.49 µM (active) and 2.45 µM (active)
same,AC50,[9],814 nM (active) and 2.03 µM (active)
same,AC50,[10],1.81 µM (active) and 3.64 µM (active)
same,AC50,[11],318 nM (active) and 526 nM (active)
same,AC50,[12],3.84 µM (active)

# From PubChem BioAssay (EPA / NIEHS)
